# High-throughput results deposited in PubChem BioAssay by several laboratories.
# RecA splice inh = blocks M. tuberculosis RecA intein splicing | P9WHJ3 | cell-free RecA intein splicing, fluorescence | inhibition, % (no concentration beside the values) | 290,000 tested, 0.75% active | AID 2221; in the data active means inhibition above about 30%;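 further: 0% = vehicle wells and 100% = reference inhibitor control wells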
# GDH-TPI inh = inhibits GDH-TPI coupling enzymes, artifact for Mtb FBA screen; GDH-TPI coupled enzyme counterscreen, NADH absorbance; inhibition, % at 4.8 µM; 360,000 tested, 1.2% active; AID 588335; in the data active means inhibition above about 30%;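 further: 0% = DMSO wells and 100% = wells lacking the enzyme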
# Mtb FBA inh = Mtb fructose-bisphosphate aldolase inhibition; P9WQA3; purified M. tuberculosis FBA, fluorescence read-out; inhibition, % at 1 µM; 360,000 tested, 2.3% active; AID 588726; in the data active means inhibition above about 27%;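 further: 0% = vehicle and 100% = reference inhibitor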
# Mtb bLac sens = beta-lactam sensitization of Mtb H37Rv; M. tuberculosis H37Rv growth with meropenem, percent inhibition; inhibition, % at 25 µM; 330,000 tested, 0.27% active; AID 434955; call rule not given here;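 further: growth measured after seven days incubation then overnight dye step; 0% = bacteria only wells and 100% = bacteria with antibiotic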
# Rv3671c inh = Rv3671c (M. tuberculosis) protease inhibition | inhibition, % at 5.96 µM | 320,000 tested, 0.048% active | AID 2606; in the data active means inhibition above about 38%;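 further: extracellular domain of Rv3671c used as enzyme; 0% = enzyme with DMSO and 100% = no enzyme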
# UGM FP inh = inhibitors of M. tuberculosis UDP-galactopyranose mutase; P9WIQ1; purified UGM, fluorescence polarization probe displacement; inhibition, % at 10 µM; 320,000 tested, 0.06% active; in the data active means inhibition above about 10%, passing the limit was not always enough
# Target sequence (P9WIQ1 whole entry, looked up): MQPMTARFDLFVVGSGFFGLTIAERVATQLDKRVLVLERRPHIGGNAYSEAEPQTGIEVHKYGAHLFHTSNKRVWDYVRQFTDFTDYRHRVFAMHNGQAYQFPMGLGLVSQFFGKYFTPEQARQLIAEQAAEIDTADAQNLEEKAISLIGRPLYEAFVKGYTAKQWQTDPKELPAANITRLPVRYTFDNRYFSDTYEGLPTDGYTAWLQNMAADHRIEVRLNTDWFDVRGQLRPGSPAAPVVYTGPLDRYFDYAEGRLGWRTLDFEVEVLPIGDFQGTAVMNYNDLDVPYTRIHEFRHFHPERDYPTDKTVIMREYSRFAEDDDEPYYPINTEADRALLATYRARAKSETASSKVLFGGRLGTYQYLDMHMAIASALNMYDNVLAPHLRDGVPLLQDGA
# Starred values were filed as active, the others as inactive; ? = inconclusive; . = no result given; + = active, no number; ! = not active in a repeat. Compounds with a hit are over-represented: about 4% of the library has one in this group of screens.
SMILES,RecA splice inh,GDH-TPI inh,Mtb FBA inh,Mtb bLac sens,Rv3671c inh,UGM FP inh
CCCCn1c(O)c(/C=N/NC(=O)c2ccncc2)c(=O)[nH]c1=O,-2,46*,1,100,-1,1
CCOc1ccccc1N1CCN(Cc2cn[nH]c2-c2ccc(F)cc2)CC1,2,2,31*,-6,-3,1
CC(C)C(=O)Nc1nc2cc3c(cc2s1)OCO3,0,9,-3,-10,0,1
CCC1CCCCN1CCCNC(=O)CSc1nc2nc(C)c(Cc3ccc(C)cc3)c(C)n2n1 (stereo unspecified),3,0,2,1,-3,0
COC(=O)N1CCCCC1c1cc(C(=O)NCc2ccc(Cl)c(Cl)c2)no1 (stereo unspecified),.,-1,-2,.,.,.
OCC1=C[C@@H](O)[C@@H]2C=CO[C@@H](O[C@@H]3O[C@H](CO)[C@@H](O)[C@H](O)[C@H]3O)[C@H]12,.,8,0,-1,0,-1
CCn1cc(/C=C(\NC(=O)c2ccccc2F)C(=O)N2CCOCC2)c2ccccc21,-1,31*,-2,5,0,-2
CCOc1ccccc1N1C(=O)NC(=O)/C(=C/c2ccc3c4c(cccc24)CC3)C1=O,2,24,38*,-2,-10,-4
CN(C)c1ncnc2c1ncn2[C@H]1CN(Cc2ccco2)C[C@@H](CO)O1,.,10,-2,.,.,.
CCOC(=O)C(/C=C(\C#N)C(=O)OCC)=C(/N)N1CCN(c2ccc(OC)cc2)CC1,1,57*,-1,-8,-1,-2
CCOCCCNC(=S)N1CCCN(c2nc3c(C)c(C)ccc3cc2C#N)CC1,-15,-7,13,.,.,.
Cn1c2ccccc2c2ncn(Cc3ccc(F)cc3)c(=O)c21,-1,3,16,3,-3,3
Cc1ccc(C2=N/C(=C\N(C)C)C(=O)O2)cc1,0,45*,0,.,3,2
O=P(c1ccccc1)(c1ccccc1)c1nc(-c2ccccc2)oc1NCc1ccccc1,0,1,4,-4,6,-1
COCCN(CCOC)C(=O)c1cc2c(=O)n3ccccc3nc2s1,.,32*,+,0,1,-1
COc1ccc(-c2csc(NC(=O)c3ccc(S(C)(=O)=O)cc3)n2)cc1,6,7,0,9,-5,4
CCC12OC(=N)C(C#N)(C1C)C(C#N)(C#N)C(c1ccccc1)O2 (stereo unspecified),-54,17,144*,26,-1,2
CC(Oc1ccccc1)C(=O)N1CCN(c2ccc(N3CCCCCC3)nn2)CC1 (stereo unspecified),-2,10,16,-2,-4,-4
C=CCNc1ncnc2c1ncn2[C@H]1CN(Cc2cc(OC)c(OC)c(OC)c2)C[C@@H](CO)O1,.,-1,-1,.,.,.
Oc1ccccc1C1=Nc2ncnn2C(c2ccccc2)C1 (stereo unspecified),-2,35*,3,58,8,1
CCOC(=O)N/N=C/c1cc(OC)c(O)c(OC)c1,-4,16,4,-4,-12,-3
O=C(Oc1ccc(-n2cnnn2)cc1)c1ccco1,38*,4,2,-4,2,2
COc1cc(C2C=C(c3cccs3)Nc3ncnn32)cc(OC)c1OC (stereo unspecified),.,41*,-5,.,.,.
CCOC(=O)C1CCN(S(=O)(=O)c2c(Cl)ccc3nonc23)CC1,41*,0,0,?,-5,-1
Cc1c(Cl)cccc1NC(=O)CSCc1cc(=O)[nH][nH]1,85*,1,-7,-9,-4,6
SMILES,RecA splice inh,GDH-TPI inh,Mtb FBA inh,Mtb bLac sens,Rv3671c inh,UGM FP inh
O=[N+]([O-])c1cc(/C=N/n2cnnc2)ccc1N1CCCC1,1,37*,-3,2,1,2
CN(C)/C=N/c1ncc(C(=O)c2ccc(-c3ccccc3)cc2)s1,-8,34*,-1,3,3,.
CCOc1c(OC)ccc2c3c(c(=O)oc12)CCCC3,0,9,19,.,-7,1
COc1cc(-c2c(C#N)c(N)nc(SCc3ccncc3)c2C#N)cc(OC)c1OC,10,11,0,58,-4,-1
O=C(Nc1cccc(O)c1)c1cc(-c2cccs2)on1,3,-6,165*,0,-10,0
CCn1c(NC(=O)C(C)C)c2ccccc2nc1=O,0,-8,5,-3,-7,2
COC(=O)c1ccc(CSc2ncnc3c2sc2nc(N4CCOCC4)c4c(c23)CCCC4)o1,-1,32*,4,0,-9,1
Cc1c(CC(=O)O)c(=O)oc2cc(OCc3ccc(F)cc3F)ccc12,-1,18,156*,0,-5,-1
